{"source": "the supplement of paper PMC6288085", "note": "Where a name gives a salt, the structure may show the parent alone. ± gives the uncertainty stated by the source.", "data": [{"system": "Caenorhabditis elegans N2", "experiment": "food intake (mean delta OD600 / animal over 72 h) with 50 uM loxapine co-treatment (OD600 units per animal); higher = more food eaten (less suppression of loxapine-induced hyperphagia)", "settings": "first compound 33 µM, loxapine concentration 50 µM", "procedure": "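C. elegans N2 adults (FUDR-sterilised, day 1) in 96-well plates fed gamma-irradiated bacteria. Each library drug (MedChemExpress FDA-approved library) at 33 uM was combined with loxapine at 50 uM. Food intake was measured as bacterial clearance: the change in OD600 from day 1 to 72 h, normalised per animal (mean over 14-21 wells of about 10-12 worms). Drugs flagged for bacterial lysis or sickness were excluded by the authors.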", "values": [{"smiles": "Cc1nc(C(=O)NCC(=O)O)c(O)c2ccc(Oc3ccccc3)cc12", "note": "+ CN1CCN(C2=Nc3ccccc3Oc3ccc(Cl)cc32)CC1 [loxapine]", "food intake": "0.0228 ± 0.0037"}, {"smiles": "O=C1CCc2cc(OCCCCc3nnnn3C3CCCCC3)ccc2N1", "note": "[cilostazol] + CN1CCN(C2=Nc3ccccc3Oc3ccc(Cl)cc32)CC1 [loxapine]", "food intake": "0.0227 ± 0.0031"}, {"smiles": "Cc1ccc(C)c(OCCCC(C)(C)C(=O)O)c1", "note": "[Gemfibrozil] + CN1CCN(C2=Nc3ccccc3Oc3ccc(Cl)cc32)CC1 [loxapine]", "food intake": "0.0247 ± 0.0069"}, {"smiles": "COc1ccc(CNc2nc(N3CCC[C@H]3CO)ncc2C(=O)NCc2ncccn2)cc1Cl", "note": "[avanafil] + CN1CCN(C2=Nc3ccccc3Oc3ccc(Cl)cc32)CC1 [loxapine]", "food intake": "0.023 ± 0.0037"}, {"smiles": "C#Cc1cccc(Nc2ncnc3cc(OCCOC)c(OCCOC)cc23)c1", "note": "[Erlotinib] + CN1CCN(C2=Nc3ccccc3Oc3ccc(Cl)cc32)CC1 [loxapine]", "food intake": "0.0212 ± 0.0034"}, {"smiles": "O=C(c1ccccc1)c1ccc2n1CCC2C(=O)O", "note": "(stereo not given) [ketorolac (romethamine salt)] + CN1CCN(C2=Nc3ccccc3Oc3ccc(Cl)cc32)CC1 [loxapine]", "food intake": "0.0225 ± 0.0034"}, {"smiles": "S=C=Nc1ccc(N=C=S)cc1", "note": "[p-Phenylene diisothiocyanate] + CN1CCN(C2=Nc3ccccc3Oc3ccc(Cl)cc32)CC1 [loxapine]", "food intake": "0.0229 ± 0.0028"}, {"smiles": "O=C(O)C1=C(CSc2nnnn2CS(=O)(=O)O)CS[C@@H]2[C@H](NC(=O)[C@H](O)c3ccccc3)C(=O)N12", "note": "[cefonicid (sodium)] + CN1CCN(C2=Nc3ccccc3Oc3ccc(Cl)cc32)CC1 [loxapine]", "food intake": "0.0217 ± 0.018"}, {"smiles": "C=CCNC(N)=S", "note": "[allylthiourea] + CN1CCN(C2=Nc3ccccc3Oc3ccc(Cl)cc32)CC1 [loxapine]", "food intake": "0.0237 ± 0.003"}, {"smiles": "N[C@@H]1CCCCN(c2c(F)cc3c(=O)c(C(=O)O)cn(C4CC4)c3c2Cl)C1", "note": "[besifloxacin (hydrochloride)] + CN1CCN(C2=Nc3ccccc3Oc3ccc(Cl)cc32)CC1 [loxapine]", "food intake": "0.0227 ± 0.0056"}, {"smiles": "CCc1ccc(CCOc2ccc(CC3SC(=O)NC3=O)cc2)nc1", "note": "(stereo not given) [pioglitazone (hydrochloride)] + CN1CCN(C2=Nc3ccccc3Oc3ccc(Cl)cc32)CC1 [loxapine]", "food intake": "0.0215 ± 0.0041"}, {"smiles": "Cc1cc(C)cc(OCC2CNC(=O)O2)c1", "note": "(stereo not given) [metaxalone] + CN1CCN(C2=Nc3ccccc3Oc3ccc(Cl)cc32)CC1 [loxapine]", "food intake": "0.0236 ± 0.003"}, {"smiles": "C[N+]1(C)CCC(=C(c2ccccc2)c2ccccc2)CC1", "note": "[diphenmanil (methylsulfate)] + CN1CCN(C2=Nc3ccccc3Oc3ccc(Cl)cc32)CC1 [loxapine]", "food intake": "0.0235 ± 0.0021"}, {"smiles": "CC[C@H]1OC(=O)C[C@@H](O)[C@H](C)[C@@H](O[C@@H]2O[C@H](C)[C@@H](O[C@H]3C[C@@](C)(O)[C@@H](O)[C@H](C)O3)[C@H](N(C)C)[C@H]2O)[C@@H](CC=O)C[C@@H](C)C(=O)/C=C/C(C)=C/[C@@H]1CO[C@@H]1O[C@H](C)[C@@H](O)[C@@H](OC)[C@H]1OC", "note": "[Tylosin] + CN1CCN(C2=Nc3ccccc3Oc3ccc(Cl)cc32)CC1 [loxapine]", "food intake": "0.0219 ± 0.0051"}, {"smiles": "O=C1NC(=O)C(c2ccccc2)(c2ccccc2)N1", "note": "[phenytoin] + CN1CCN(C2=Nc3ccccc3Oc3ccc(Cl)cc32)CC1 [loxapine]", "food intake": "0.0218 ± 0.0037"}, {"smiles": "COC(=O)/C=C/C(=O)OC", "note": "[dimethyl fumarate] + CN1CCN(C2=Nc3ccccc3Oc3ccc(Cl)cc32)CC1 [loxapine]", "food intake": "0.0218 ± 0.0043"}, {"smiles": "Fc1ccc([C@@H]2CCNC[C@H]2COc2ccc3c(c2)OCO3)cc1", "note": "[paroxetine (hydrochloride)] + CN1CCN(C2=Nc3ccccc3Oc3ccc(Cl)cc32)CC1 [loxapine]", "food intake": "0.0221 ± 0.0043"}, {"smiles": "Nc1nnc(-c2cccc(Cl)c2Cl)c(N)n1", "note": "[lamotrigine] + CN1CCN(C2=Nc3ccccc3Oc3ccc(Cl)cc32)CC1 [loxapine]", "food intake": "0.0237 ± 0.008"}, {"smiles": "NNc1nncc2ccccc12", "note": "[hydralazine (hydrochloride)] + CN1CCN(C2=Nc3ccccc3Oc3ccc(Cl)cc32)CC1 [loxapine]", "food intake": "0.022 ± 0.017"}, {"smiles": "CC(C)NCC(O)COc1ccc(CCOCC2CC2)cc1", "note": "(stereo not given) [betaxolol] + CN1CCN(C2=Nc3ccccc3Oc3ccc(Cl)cc32)CC1 [loxapine]", "food intake": "0.0265 ± 0.0022"}, {"smiles": "CCc1nc(N)nc(N)c1-c1ccc(Cl)cc1", "note": "[pyrimethamine] + CN1CCN(C2=Nc3ccccc3Oc3ccc(Cl)cc32)CC1 [loxapine]", "food intake": "0.0221 ± 0.003"}, {"smiles": "Nc1ccn([C@@H]2CS[C@H](CO)O2)c(=O)n1", "note": "[lamivudine] + CN1CCN(C2=Nc3ccccc3Oc3ccc(Cl)cc32)CC1 [loxapine]", "food intake": "0.0212 ± 0.003"}, {"smiles": "CN(Cc1cnc2nc(N)nc(N)c2n1)c1ccc(C(=O)N[C@@H](CCC(=O)O)C(=O)O)cc1", "note": "[methotrexate] + CN1CCN(C2=Nc3ccccc3Oc3ccc(Cl)cc32)CC1 [loxapine]", "food intake": "0.0222 ± 0.0022"}, {"smiles": "CN(C)[C@@H]1C(O)=C(C(N)=O)C(=O)[C@@]2(O)C(O)=C3C(=O)c4c(O)cccc4[C@@](C)(O)[C@H]3C[C@@H]12", "note": "[Tetracycline (hydrochloride)] + CN1CCN(C2=Nc3ccccc3Oc3ccc(Cl)cc32)CC1 [loxapine]", "food intake": "0.0228 ± 0.0038"}, {"smiles": "O=P(O)(O)C(O)(Cn1ccnc1)P(=O)(O)O", "note": "[Zoledronic acid (monohydrate)] + CN1CCN(C2=Nc3ccccc3Oc3ccc(Cl)cc32)CC1 [loxapine]", "food intake": "0.0237 ± 0.003"}]}]}
